SMN2 splice enh = enhancers of SMN2 splice variant expression | HEK293 SMN2-luciferase splicing reporter, luminescence, 30-36 h | Potency, µM (highest dose often 46.1 µM), for inactives: top-dose activity change, positive = activation, hits mostly activators | 2.8% of 210,000 active | AID 1458; further: % of control where 0% means no effect; nearly all actives have a fitted effect of over 55% in size
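qHTS luciferase splicing reporter: luminescence rises when SMN2 exon 7 is included in transfected HEK293 cells. Compound exposure lasted 30-36 h at 37C, with 4.5 mM final sodium butyrate as control, followed by a ONE-Glo read.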
ELG1 repair inh = ELG1-dependent DNA repair inhibition. HEK293T ELG1-luciferase reporter, luminescence, 16 h; DNA damage induced by 5-fluorouridine. Potency, µM (doses to about 46.1 µM), for inactives: top-dose activity change, negative = inhibition, actives largely listed as inhibitors. 2.3% of 330,000 active; further: on the % scale 0 is the no-effect control and ±100 the full control effect; nearly all actives have a fitted effect of over 55% in size
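HEK293T cells expressing luciferase-tagged ELG1 (2,000/well) received 5-Fluorouridine plus compound or DMSO for 16 hr at 37 °C. Luciferase was read by ONE-Glo luminescence after 30 min at room temperature.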
Rab9 promoter act = Rab9 promoter activation. Huh7 Rab9 promoter-luciferase reporter, luminescence, 24 h. Potency, µM (top dose mostly 9.22 µM), for inactives: top-dose activation, negative = inhibition, most hits filed as activators. 2.8% of 320,000 active. AID 485297; further: % of control where 0% means no effect; nearly all actives have a fitted effect of over 60% in size
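Stable Rab9-luc Huh7, 1500 cells/well, 2 h settle; cmpd in DMSO, 24 h, 37 °C/5% CO2; luciferase reagent 10 min RT; luminescence.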
NPC1 promoter act = activates the NPC1 promoter; Huh7 NPC1 promoter luciferase reporter, 24 h; Potency, µM (titrated, usually from 9.22 µM), for the others: at the highest dose activation, usual class: activators; 2.4% of 320,000 active; further: % of control where 0% means no effect; nearly all actives have a fitted effect of over 60% in size
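NPC1 promoter–luciferase Huh7 cells; 24 h compound; luminescence.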
FLuc modulator = counter-screen for miR-21 project: firefly luciferase inhibitors or activators. P08659. 6.9% of 360,000 active. purified FLuc, Km substrates, luminescence inhibition. Potency, µM (top dose mostly 57.5 µM), without a hit: at the top dose activity change, negative = inhibition, usual class: inhibitors. AID 588342;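 further: plate controls were vehicle for no effect and reference inhibitor for full effect; nearly all actives have a fitted effect of over 55% in size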
Target sequence (P08659 whole entry, looked up): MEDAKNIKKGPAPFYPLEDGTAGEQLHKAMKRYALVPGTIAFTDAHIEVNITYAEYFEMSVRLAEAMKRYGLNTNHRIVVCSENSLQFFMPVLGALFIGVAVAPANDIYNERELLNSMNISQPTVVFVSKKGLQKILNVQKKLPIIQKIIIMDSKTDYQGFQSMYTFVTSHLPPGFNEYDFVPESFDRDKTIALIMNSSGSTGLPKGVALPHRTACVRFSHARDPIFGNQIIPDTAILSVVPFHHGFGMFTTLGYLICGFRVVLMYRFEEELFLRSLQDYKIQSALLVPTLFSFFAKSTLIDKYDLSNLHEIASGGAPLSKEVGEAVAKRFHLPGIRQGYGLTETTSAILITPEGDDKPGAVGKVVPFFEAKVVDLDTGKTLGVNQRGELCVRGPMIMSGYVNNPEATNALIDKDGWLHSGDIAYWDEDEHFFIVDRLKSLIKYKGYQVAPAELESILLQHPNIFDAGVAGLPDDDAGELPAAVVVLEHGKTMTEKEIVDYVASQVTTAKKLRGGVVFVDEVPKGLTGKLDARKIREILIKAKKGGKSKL
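Biochemical qHTS of compounds, final roughly 60 µM downward over six points, against 10 nM purified firefly luciferase using Km concentrations of substrates (10 uM D-luciferin, 10 uM ATP) in Tris acetate pH 7.5 buffer; luminescence output.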
ELG1 genotoxic = inducers of genotoxicity in HEK293T ELG1-luciferase cells; HEK293T ELG1-luciferase reporter, luminescence, 16 h; Potency, µM (series often up to 46 µM), inactives show at the highest dose activity change, positive = activation, actives largely listed as activators; 1.3% of 330,000 active; AID 504466; further: % of control where 0% means no effect; nearly all actives have a fitted effect of over 60% in size
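Quantitative HTS format in 1536-well plates. HEK293T ELG1-luciferase reporter cells receive test compound and are incubated 16 hr at 37 °C, 5% CO2; ONE-Glo added, 30 min room temperature, then luminescence read.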
Active calls of the source: *; ? = inconclusive; . = no result shown; [ ] = dose if it differs, or a comment. Sampled rows, rich in hits. Any-hit rate of the full collection: about 9.3%. The call rests on the fitted dose curve; in most records, active means well fitted curve in the direction sought with a large enough effect; inconclusive means small, poorly fitted or top-dose-only effect, or another doubt; inactive means no such curve, though single readings can be large; an effect the other way counts as inactive or inconclusive. Potency means the concentration at half of the fitted maximal effect.

SMILES	SMN2 splice enh	ELG1 repair inh	Rab9 promoter act	NPC1 promoter act	FLuc modulator	ELG1 genotoxic
CCNc1nc(NCC)nc(N/N=C/c2ccc(O)c(O)c2)n1	?	?	?	26%	21µM*	?
Oc1ccc(/C=N/Nc2cccc(Cl)n2)c(O)c1	.	?	8%	?	5.4µM*	?
CC(C)(C)n1ncc2c(=O)n(Cc3cccc(C#N)c3)cnc21	.	.	.	.	3%	.
O=C(Nc1cccc(NC(=O)c2ccco2)c1)c1ccc2c(c1)OCO2	3%	-25%	-5%	3%	15µM*	0%
O=C(C1CCC(Cn2c(=O)c3sccc3n(Cc3ccc(F)cc3)c2=O)CC1)N1CCOCC1 (stereo unspecified)	.	.	.	.	4%	.
CCOC(=O)N1CCC(NC(=O)c2cnn(-c3ccc(F)cc3F)c2C2CCN(C(=O)OC(C)(C)C)CC2)CC1	.	.	.	.	-5%	.
Cc1ccc(CNC(=O)C(CC(C)C)N2Cc3ccccc3C2=O)cc1 (stereo unspecified)	.	.	.	.	-2%	.
COc1ccc(NC(=O)CSc2nc(=O)n(CCN3CCOCC3)c3c2CCCC3)c(OC)c1	.	1%	1%	-3%	0%	2%
CCOC(=O)c1c(-c2ccccc2)csc1NC(=O)c1nn(CC)cc1Br	-13%	12µM*	-4%	-7%	3%	-13%
CC1CC(C)CN(S(=O)(=O)c2ccc(Oc3ccc([N+](=O)[O-])cc3)cc2)C1 (stereo unspecified)	6%[1.84 µM]	3%	-17%	-10%	8%	11%
COc1ccc(Cl)cc1NC(=O)CSc1nc(-c2ccccc2)cc(=O)[nH]1	.	-1%	5%	2%	-5%	0%
O=c1cc(N2CCN(c3cccc(Cl)c3)CC2)[nH]c(=O)n1C1CCCCC1	7.9µM*	11%	-33%	3%	0%	?
CCCOc1ccc(CN(C(=O)c2cc(=O)c3ccc(C)cc3o2)C2CCS(=O)(=O)C2)cc1 (stereo unspecified)	-2%	.	.	.	-5%	.
CCOC(=O)c1c(NC(=O)c2cc(C)on2)sc(C)c1C	-9%	.	.	.	-2%	.
COc1cc(OC)c(NC(=O)CN(C)S(=O)(=O)c2ccc(-c3ccc(=O)[nH]n3)s2)cc1Cl	.	6.5µM*	-10%	0%	1%	3%
CC1=[N+](C)N(c2ccccc2)C(=O)C1N=C/C=C/c1ccccc1 (stereo unspecified)	.	7%	1%	0%	15µM*	0%
O=C(/C(=N/N=C/c1ccc(O)c(O)c1O)c1ccccc1)c1ccccc1	3.2µM*	-18%	-2%	1%	-7%	-3%
CCOC(=O)c1c(NC(=O)COC(=O)c2nccnc2N)sc(C(=O)N(C)C)c1C	.	-1%	-4%	0%	0%	3%
CC(C)c1nn2c(=O)cc(COC(=O)c3cccs3)nc2s1	.	.	.	.	11µM*	.
Cc1ccc(C(=O)CSc2cc(C)nc(SCC(=O)c3ccccc3)n2)cc1	.	?	-1%	-2%	3%	-22%
O=C(C[n+]1ccccc1)N/N=C/c1cc(Br)cc(Br)c1O	.	21µM*	2%	-1%	1%	-5%
Fc1ccc(Nc2nc(-c3cccnc3)nc3ccccc23)cc1	-26%	.	.	.	.	.
CSc1ccccc1C(=O)NCCOc1ccccc1C	-9%	-13%	-2%	-1%	4%	-3%
CC(=O)Oc1ccc(C)cc1-n1nc2ccccc2n1	?	?	4.5µM*	2.8µM*	21µM*	?
COc1cccc2c1OC[C@@H](CO)[C@H]2N(C)C(=O)Nc1ccccc1	2%	-2%	4%	0%	1%	1%
SMILES	SMN2 splice enh	ELG1 repair inh	Rab9 promoter act	NPC1 promoter act	FLuc modulator	ELG1 genotoxic
CCC(=O)N(Cc1ccco1)c1nc(-c2ccc(OC)cc2)cs1	-11%	?	?	10%	-1%	0%
O=S(=O)(Nc1nc2ccccc2nc1NCC1CCCO1)c1ccccc1 (stereo unspecified)	.	3%	-4%	-2%	0%	1%
COc1ccc(NC(=O)C23CC4CC(CC(Cl)(C4)C2)C3)cc1S(=O)(=O)N1CCOCC1	.	16µM*	.	.	.	-5%
Cc1cc(NC(=O)c2cc(C)on2)no1	10%	?	1%	4%	-1%	15%
CCN(c1cccc(C)c1)S(=O)(=O)c1nnc(NC(=O)c2ccccc2Cl)s1	.	.	.	.	13µM*	.
Cc1ccnc(NC(=O)c2cccc(NC(=O)COc3ccccc3)c2)c1	29%	12%	4%	-3%	17µM*	4%
CCCOc1cccc(C(=O)Nc2cccc(NC(=O)c3ccco3)c2)c1	8%	-23%	-6%	-3%	17µM*	-3%
CCc1cccc(NC(=O)CSc2nc3ccccc3nc2N2CCCCC2)c1	0.5µM*	.	.	.	-1%	.
COCCCN=Cc1c(C)[nH]n(-c2ccc(Br)c(C)c2)c1=O	2.8µM*	?	0.5µM*	1.4µM*	1.3µM*	?
CCc1nnc(NC(=O)c2cc(C)oc2C)s1	.	16%	7%	-1%	17µM*	18%
Cc1cc(=O)n2[nH]c(-c3ccco3)nc2n1	5%	3%	1%	2%	?	3%
Cc1cc(=S)nc(-c2ccccn2)[nH]1	.	?	-1%	0%	-3%	3%
CCOc1ccc(-c2nnn(CC(=O)N3CCCC(C)C3)n2)cc1 (stereo unspecified)	-9%	-6%	-7%	-8%	?	-4%
CC(C)CCN(CC(=O)NC(C)(C)C)C(=O)C(=O)Nc1ccc2c(c1)OCCO2	1%	-7%	-5%	-2%	2%	-3%
CC(=O)c1cccc(NC(=O)C(OC(=O)/C=C/c2ccc3c(c2)OCO3)c2ccccc2)c1 (stereo unspecified)	0%	?	1%	7%	13µM*	27%
COCCNc1c(-c2ccc(OC)cc2)nc2ccc(Cl)cn12	21%	-1%	?	18%	11µM*	1%
Cc1ccccc1OCC(=O)OCc1cc(=O)n2nc(C3CCCCC3)sc2n1	.	.	.	.	-3%	.
COc1ccc(CCc2nnc(CCC(=O)NCCc3ncccc3C)o2)cc1	11%	23%	-2%	0%	-16%	5%
CN(C)S(=O)(=O)c1cccc(-n2sc3ccccc3c2=O)c1	8%	?	?	10%	11µM*	1%

Screening data deposited in PubChem BioAssay by National Center for Advancing Translational Sciences (NCATS).
